Results on 1 sequence are retold here after article PMC7862700, “An all-to-all approach to the identification of sequence-specific readers for epigenetic DNA modifications on cytosine”.

What all share (assay): DAPPL (digital affinity profiling via proximity ligation, sequencing); 10 mM Tris-HCl pH 7.5, 50 mM NaCl, 1 mM DTT, 4% glycerol, room temperature, 30 min; GST-TFs on glutathione beads, 16-mer random dsDNA library, 0.1% formaldehyde crosslink after washing; high values mean tight binding
The target in assay [1] is T1, FLI1 (Homo sapiens, UniProt Q01543 1-452).
T1 sequence: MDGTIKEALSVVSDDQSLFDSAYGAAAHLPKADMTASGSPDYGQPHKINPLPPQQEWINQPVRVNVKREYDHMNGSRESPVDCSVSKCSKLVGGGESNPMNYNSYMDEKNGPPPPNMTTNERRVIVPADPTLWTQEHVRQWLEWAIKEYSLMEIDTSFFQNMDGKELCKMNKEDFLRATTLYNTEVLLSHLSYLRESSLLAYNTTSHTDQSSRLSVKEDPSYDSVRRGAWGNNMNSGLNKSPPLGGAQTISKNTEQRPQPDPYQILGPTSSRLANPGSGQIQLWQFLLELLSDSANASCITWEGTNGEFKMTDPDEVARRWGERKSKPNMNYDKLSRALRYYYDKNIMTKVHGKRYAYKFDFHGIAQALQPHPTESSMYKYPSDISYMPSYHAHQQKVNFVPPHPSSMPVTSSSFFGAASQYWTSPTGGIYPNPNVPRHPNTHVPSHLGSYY
The following applies: protein: recombinant; tags: N-terminal GST; dsDNA, one strand shown. In outline: (§1)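 After expression in yeast as GST fusions, human transcription factors were bound to glutathione beads, DNA-barcoded and mixed with a tag-only sample. The pools were incubated with 200 nmole of a 16-mer random double-stranded DNA library in Tris/NaCl/DTT/glycerol buffer (30 min, room temperature), washed and crosslinked with 0.1% formaldehyde. Proximity ligation with BsaI/T4 ligase ran for 1 h at 37 °C, before PCR amplification and sequencing on an Illumina NextSeq500. Binding signal is a hexamer's read frequency for a factor divided by its frequency for the tag-only sample.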

In assay [2] the target is T2, ELK1 (Homo sapiens, UniProt P19419 1-428).
T2 sequence: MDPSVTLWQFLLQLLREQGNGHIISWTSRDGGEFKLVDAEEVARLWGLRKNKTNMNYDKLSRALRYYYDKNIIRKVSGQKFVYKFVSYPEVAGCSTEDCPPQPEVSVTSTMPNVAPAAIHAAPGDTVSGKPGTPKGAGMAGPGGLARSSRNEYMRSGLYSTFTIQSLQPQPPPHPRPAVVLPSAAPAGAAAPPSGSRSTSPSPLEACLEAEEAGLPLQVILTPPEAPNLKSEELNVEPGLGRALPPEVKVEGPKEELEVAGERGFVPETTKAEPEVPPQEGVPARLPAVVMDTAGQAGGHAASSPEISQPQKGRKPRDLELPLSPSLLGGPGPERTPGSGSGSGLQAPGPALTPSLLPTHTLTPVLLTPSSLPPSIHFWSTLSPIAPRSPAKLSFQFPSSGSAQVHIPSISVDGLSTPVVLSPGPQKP
The note with it: protein: recombinant; tags: N-terminal GST; dsDNA, one strand shown. In outline:
as §1

Assay [3] has as its target T3, GABPA (Homo sapiens, UniProt Q06546 1-454).
T3 sequence: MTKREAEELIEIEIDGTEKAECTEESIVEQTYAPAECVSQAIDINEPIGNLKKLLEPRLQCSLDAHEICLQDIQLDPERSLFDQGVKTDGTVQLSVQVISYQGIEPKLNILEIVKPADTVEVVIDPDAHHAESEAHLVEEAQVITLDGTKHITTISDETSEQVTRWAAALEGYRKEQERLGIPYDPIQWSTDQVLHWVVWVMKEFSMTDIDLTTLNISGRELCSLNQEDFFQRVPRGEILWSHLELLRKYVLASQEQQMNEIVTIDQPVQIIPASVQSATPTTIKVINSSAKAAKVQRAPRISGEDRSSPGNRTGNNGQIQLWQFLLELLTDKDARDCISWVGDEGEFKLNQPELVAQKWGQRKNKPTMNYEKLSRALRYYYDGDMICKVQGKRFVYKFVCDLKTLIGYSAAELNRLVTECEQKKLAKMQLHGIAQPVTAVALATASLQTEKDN
The note with it: protein: recombinant; tags: N-terminal GST; dsDNA, one strand shown. In outline: as §1

The target in assay [4] is T4, ERG (Homo sapiens, UniProt P11308 1-479).
T4 sequence: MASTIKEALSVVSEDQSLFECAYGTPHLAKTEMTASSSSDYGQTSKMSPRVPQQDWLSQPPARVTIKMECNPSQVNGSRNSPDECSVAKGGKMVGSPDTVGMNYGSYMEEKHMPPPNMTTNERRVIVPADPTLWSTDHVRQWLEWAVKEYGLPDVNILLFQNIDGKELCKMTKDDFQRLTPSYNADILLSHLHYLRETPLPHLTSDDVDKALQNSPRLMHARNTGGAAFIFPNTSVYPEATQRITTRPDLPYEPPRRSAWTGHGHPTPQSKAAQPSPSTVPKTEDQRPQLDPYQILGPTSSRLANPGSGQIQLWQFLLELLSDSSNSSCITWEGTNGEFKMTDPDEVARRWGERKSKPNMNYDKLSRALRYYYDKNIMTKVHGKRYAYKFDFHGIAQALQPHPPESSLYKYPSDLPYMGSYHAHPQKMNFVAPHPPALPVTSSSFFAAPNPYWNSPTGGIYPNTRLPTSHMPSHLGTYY
The following applies: protein: recombinant; tags: N-terminal GST; dsDNA, one strand shown. In a few lines:
as §1

Assay [5] addresses ELF1 (Homo sapiens, UniProt P32519 1-619). The note with it: protein: recombinant; tags: N-terminal GST; dsDNA, one strand shown. In a few lines: as §1
Assay [6] deals with T5, EHF (Homo sapiens, UniProt Q9NZC4 1-300).
T5 sequence: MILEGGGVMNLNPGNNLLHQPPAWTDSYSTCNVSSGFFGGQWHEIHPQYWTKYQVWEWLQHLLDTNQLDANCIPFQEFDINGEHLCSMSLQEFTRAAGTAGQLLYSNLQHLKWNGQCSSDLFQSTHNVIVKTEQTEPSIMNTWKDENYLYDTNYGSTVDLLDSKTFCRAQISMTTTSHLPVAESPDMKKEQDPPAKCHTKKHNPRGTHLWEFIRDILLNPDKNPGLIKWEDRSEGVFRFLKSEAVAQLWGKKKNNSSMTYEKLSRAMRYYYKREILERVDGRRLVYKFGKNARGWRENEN
The note with it: protein: recombinant; tags: N-terminal GST; dsDNA, one strand shown. In a few lines: as §1

Assay [7] deals with SPI1 (Homo sapiens, UniProt P17947 1-270). The note with it: protein: recombinant; tags: N-terminal GST; dsDNA, one strand shown. In a few lines:
as §1

Assay [8] deals with SPIB (Homo sapiens, UniProt Q01892 1-262). The following applies: protein: recombinant; tags: N-terminal GST; dsDNA, one strand shown. In a few lines: as §1
In assay [9] the target is T6, ELK3 (Homo sapiens, UniProt P41970 1-407).
T6 sequence: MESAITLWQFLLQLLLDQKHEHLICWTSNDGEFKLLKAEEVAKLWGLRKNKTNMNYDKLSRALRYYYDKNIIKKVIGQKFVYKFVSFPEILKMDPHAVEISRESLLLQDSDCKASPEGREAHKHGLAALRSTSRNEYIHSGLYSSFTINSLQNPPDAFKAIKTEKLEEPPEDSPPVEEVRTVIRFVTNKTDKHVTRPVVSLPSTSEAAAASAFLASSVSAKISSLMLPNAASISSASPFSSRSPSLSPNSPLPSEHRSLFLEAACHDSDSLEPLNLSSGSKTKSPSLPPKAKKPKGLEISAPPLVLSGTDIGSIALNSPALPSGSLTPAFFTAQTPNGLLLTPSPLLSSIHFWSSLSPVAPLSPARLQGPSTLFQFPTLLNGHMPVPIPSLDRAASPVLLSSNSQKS
The following applies: protein: recombinant; tags: N-terminal GST; dsDNA, one strand shown. In outline:
as §1

For assay [10], the target named is T7, FEV (Homo sapiens, UniProt Q99581 1-238).
T7 sequence: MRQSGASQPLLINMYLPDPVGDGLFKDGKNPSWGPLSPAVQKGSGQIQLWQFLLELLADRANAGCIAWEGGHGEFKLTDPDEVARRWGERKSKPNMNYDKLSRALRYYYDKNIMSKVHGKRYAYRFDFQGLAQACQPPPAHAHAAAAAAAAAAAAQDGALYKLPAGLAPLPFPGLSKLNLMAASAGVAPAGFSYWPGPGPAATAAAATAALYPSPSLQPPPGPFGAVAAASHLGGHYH
The note with it: protein: recombinant; tags: N-terminal GST; dsDNA, one strand shown. In a few lines: as §1

Assay [11] concerns the target ETV5 (Homo sapiens, UniProt P41161 1-510). The note with it: protein: recombinant; tags: N-terminal GST; dsDNA, one strand shown. In outline: as §1
Assay [12] addresses HSF1 (Homo sapiens, UniProt Q00613 1-529). The note with it: protein: recombinant; tags: N-terminal GST; chain copies: 3; dsDNA, one strand shown. In a few lines:
as §1

Assay [13] has as its target T8, SPIC (Homo sapiens, UniProt Q8N5J4 1-248).
T8 sequence: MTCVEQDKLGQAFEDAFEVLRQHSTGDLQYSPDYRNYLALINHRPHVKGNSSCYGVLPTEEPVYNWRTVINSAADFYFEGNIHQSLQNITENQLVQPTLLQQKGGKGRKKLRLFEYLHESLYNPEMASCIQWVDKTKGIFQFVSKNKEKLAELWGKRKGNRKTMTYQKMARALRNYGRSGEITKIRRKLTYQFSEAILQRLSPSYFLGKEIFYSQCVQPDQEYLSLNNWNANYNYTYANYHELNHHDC
The following applies: protein: recombinant; tags: N-terminal GST; dsDNA, one strand shown. In outline:
as §1

Assay [14] has as its target ELF4 (Homo sapiens, UniProt Q99607 1-663). The following applies: protein: recombinant; tags: N-terminal GST; dsDNA, one strand shown. In outline:
as §1

Assay [15] deals with T9, ELK4 (Homo sapiens, UniProt P28324-2 1-405).
T9 sequence: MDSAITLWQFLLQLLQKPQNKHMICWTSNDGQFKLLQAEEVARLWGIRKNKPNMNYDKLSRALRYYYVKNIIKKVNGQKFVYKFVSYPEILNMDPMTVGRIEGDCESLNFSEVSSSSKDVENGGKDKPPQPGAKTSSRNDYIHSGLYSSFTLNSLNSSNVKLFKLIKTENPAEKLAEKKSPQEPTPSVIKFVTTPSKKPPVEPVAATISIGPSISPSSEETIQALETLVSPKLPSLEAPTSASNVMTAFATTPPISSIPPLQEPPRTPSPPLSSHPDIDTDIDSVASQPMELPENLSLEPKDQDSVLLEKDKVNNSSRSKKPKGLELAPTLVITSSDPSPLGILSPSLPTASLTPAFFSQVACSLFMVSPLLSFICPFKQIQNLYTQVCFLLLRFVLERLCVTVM
The following applies: protein: recombinant; tags: N-terminal GST; dsDNA, one strand shown. In outline:
as §1

In assay [16] the target is T10, ETV2 (Homo sapiens, UniProt O00321 1-342).
T10 sequence: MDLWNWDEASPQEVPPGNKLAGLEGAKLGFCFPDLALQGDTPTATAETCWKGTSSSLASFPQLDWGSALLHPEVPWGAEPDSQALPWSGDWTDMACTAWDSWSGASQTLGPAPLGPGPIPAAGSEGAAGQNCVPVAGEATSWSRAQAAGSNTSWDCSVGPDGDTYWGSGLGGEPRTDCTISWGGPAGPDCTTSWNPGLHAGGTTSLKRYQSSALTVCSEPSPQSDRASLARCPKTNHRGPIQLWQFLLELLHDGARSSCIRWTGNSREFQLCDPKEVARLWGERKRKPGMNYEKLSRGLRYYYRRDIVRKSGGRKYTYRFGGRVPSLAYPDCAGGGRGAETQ
The following applies: protein: recombinant; tags: N-terminal GST; dsDNA, one strand shown. In a few lines: as §1

The target of assay [17] is T11, ELF3 (Homo sapiens, UniProt P78545 1-371).
T11 sequence: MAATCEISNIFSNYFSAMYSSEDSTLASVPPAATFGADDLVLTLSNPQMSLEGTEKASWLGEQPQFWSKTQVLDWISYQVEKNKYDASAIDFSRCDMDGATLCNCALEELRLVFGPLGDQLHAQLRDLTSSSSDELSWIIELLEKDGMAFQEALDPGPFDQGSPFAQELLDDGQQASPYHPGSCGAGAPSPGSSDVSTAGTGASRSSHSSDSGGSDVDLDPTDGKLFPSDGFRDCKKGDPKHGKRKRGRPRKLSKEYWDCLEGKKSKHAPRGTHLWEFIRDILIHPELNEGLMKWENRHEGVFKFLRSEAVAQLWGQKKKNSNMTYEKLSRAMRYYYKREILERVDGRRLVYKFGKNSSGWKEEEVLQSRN
The following applies: protein: recombinant; tags: N-terminal GST; dsDNA, one strand shown. In a few lines: as §1

The target of assay [18] is CRX (Homo sapiens, UniProt O43186 1-299). The note with it: protein: recombinant; tags: N-terminal GST; dsDNA, one strand shown. In outline: as §1
In assay [19] the target is ETV1 (Homo sapiens, UniProt P50549 1-477). The note with it: protein: recombinant; tags: N-terminal GST; dsDNA, one strand shown. In a few lines: as §1
Chain of ETV1 (P50549 whole entry): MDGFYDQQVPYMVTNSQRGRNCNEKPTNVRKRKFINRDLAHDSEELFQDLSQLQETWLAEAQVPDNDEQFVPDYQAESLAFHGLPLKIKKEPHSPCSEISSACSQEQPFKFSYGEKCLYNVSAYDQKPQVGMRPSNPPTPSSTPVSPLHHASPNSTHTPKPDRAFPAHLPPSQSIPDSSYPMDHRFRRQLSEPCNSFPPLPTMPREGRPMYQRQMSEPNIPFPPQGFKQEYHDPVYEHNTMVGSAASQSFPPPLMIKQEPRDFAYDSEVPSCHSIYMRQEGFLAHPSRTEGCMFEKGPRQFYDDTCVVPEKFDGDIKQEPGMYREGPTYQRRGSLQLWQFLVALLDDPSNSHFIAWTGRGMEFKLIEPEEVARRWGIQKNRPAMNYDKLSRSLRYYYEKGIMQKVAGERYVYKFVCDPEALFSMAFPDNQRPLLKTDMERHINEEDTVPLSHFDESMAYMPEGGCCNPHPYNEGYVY

Chain of ELF4 (Q99607 whole entry): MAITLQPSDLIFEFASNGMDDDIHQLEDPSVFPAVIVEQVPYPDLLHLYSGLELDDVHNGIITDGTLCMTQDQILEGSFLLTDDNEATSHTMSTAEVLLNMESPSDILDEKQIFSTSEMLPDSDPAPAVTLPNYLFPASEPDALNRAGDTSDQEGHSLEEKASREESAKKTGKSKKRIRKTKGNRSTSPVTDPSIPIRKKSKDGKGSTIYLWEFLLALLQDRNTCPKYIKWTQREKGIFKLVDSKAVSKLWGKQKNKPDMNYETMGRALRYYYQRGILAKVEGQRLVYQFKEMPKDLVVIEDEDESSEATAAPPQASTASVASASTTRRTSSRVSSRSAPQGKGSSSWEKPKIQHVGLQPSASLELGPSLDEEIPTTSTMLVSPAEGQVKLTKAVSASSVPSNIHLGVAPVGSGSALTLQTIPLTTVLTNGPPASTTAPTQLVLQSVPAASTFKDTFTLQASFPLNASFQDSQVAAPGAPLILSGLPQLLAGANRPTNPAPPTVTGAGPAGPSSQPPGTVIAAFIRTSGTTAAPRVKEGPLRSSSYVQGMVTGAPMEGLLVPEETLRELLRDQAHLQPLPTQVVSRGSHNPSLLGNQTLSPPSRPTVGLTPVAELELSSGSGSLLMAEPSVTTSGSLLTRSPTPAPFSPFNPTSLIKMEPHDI
Chain of ELF1 (P32519 whole entry): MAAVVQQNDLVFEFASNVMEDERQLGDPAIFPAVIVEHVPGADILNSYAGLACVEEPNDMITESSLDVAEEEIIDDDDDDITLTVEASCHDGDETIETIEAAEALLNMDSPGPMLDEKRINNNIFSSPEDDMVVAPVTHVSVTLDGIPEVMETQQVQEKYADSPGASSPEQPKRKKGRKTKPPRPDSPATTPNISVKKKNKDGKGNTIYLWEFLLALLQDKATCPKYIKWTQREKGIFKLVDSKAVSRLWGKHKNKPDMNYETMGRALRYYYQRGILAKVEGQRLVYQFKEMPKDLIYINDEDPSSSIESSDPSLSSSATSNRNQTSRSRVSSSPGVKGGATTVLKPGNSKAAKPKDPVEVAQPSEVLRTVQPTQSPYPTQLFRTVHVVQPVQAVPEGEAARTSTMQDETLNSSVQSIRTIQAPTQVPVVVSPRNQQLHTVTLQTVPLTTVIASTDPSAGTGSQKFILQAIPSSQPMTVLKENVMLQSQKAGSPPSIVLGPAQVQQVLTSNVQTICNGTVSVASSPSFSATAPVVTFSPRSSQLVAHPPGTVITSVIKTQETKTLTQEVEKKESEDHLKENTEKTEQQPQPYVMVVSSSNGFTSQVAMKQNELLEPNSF
Chain of ETV5 (P41161 whole entry): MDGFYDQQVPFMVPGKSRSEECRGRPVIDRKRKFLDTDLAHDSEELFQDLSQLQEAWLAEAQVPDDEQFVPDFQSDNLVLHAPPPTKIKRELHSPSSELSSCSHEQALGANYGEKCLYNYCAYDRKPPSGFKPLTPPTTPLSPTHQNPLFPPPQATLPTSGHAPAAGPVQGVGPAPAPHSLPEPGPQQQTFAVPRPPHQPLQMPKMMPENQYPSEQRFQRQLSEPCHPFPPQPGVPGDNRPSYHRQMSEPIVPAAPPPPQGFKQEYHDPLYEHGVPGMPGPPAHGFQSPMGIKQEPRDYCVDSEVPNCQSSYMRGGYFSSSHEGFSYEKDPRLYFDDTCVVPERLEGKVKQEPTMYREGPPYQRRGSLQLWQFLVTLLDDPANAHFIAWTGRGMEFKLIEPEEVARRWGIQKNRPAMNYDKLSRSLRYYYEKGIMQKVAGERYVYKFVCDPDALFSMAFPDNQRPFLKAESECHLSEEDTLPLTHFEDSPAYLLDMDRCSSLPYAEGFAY
Chain of CRX (O43186 whole entry): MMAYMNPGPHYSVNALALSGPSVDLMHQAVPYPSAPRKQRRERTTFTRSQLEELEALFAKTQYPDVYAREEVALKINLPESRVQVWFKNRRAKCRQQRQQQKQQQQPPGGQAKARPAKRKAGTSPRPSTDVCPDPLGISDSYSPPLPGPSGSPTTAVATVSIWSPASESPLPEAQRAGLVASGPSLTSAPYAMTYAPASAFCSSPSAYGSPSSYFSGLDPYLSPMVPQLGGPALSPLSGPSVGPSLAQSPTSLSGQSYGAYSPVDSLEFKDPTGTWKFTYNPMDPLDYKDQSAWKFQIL
Chain of SPIB (Q01892 whole entry): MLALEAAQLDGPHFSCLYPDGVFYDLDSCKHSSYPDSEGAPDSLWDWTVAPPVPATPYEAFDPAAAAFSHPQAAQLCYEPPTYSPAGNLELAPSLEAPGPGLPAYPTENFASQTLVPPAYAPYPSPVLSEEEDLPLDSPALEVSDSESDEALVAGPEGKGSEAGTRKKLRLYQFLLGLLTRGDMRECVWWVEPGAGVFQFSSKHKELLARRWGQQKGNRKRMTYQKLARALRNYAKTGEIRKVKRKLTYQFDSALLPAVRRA
Chain of HSF1 (Q00613 whole entry): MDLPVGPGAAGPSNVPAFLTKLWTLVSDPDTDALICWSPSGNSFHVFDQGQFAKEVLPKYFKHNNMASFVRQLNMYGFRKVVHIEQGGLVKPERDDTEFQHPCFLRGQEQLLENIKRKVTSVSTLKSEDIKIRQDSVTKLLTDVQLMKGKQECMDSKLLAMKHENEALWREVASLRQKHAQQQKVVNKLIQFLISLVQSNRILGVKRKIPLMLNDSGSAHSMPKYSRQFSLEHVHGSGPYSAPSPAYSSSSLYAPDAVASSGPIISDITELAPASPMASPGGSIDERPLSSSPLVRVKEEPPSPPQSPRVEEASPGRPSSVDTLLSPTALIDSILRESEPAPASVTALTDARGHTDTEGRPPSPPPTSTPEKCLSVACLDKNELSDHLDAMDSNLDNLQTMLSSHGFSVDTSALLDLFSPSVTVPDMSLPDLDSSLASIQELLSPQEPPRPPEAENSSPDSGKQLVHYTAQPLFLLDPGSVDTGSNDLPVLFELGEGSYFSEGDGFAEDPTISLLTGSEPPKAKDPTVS

TTGTAG: the binding signal was 1.13 fold enrichment (6-mer frequency, TF over GST control) in [1]; 1.19 fold enrichment (6-mer frequency, TF over GST control) in assay [2]; 1.12 fold enrichment (6-mer frequency, TF over GST control) in assay [3]; 1.12 fold enrichment (6-mer frequency, TF over GST control) in assay [4]; 1.14 fold enrichment (6-mer frequency, TF over GST control) in assay [5]; 1.11 fold enrichment (6-mer frequency, TF over GST control) in [6]. Moreover, the binding signal in [7] was 1.07 fold enrichment (6-mer frequency, TF over GST control); in [8], 1.23 fold enrichment (6-mer frequency, TF over GST control); in assay [9] it was 1.2 fold enrichment (6-mer frequency, TF over GST control); in assay [10], 1.02 fold enrichment (6-mer frequency, TF over GST control); in assay [11], 1.1 fold enrichment (6-mer frequency, TF over GST control); in [12], 1.23 fold enrichment (6-mer frequency, TF over GST control). Also, the binding signal in assay [13] was 1.02 fold enrichment (6-mer frequency, TF over GST control); in assay [14], 1.2 fold enrichment (6-mer frequency, TF over GST control); in assay [15] it was 1.31 fold enrichment (6-mer frequency, TF over GST control); in assay [16], 1.15 fold enrichment (6-mer frequency, TF over GST control); in assay [17], 1.03 fold enrichment (6-mer frequency, TF over GST control); in assay [18] it was 1.13 fold enrichment (6-mer frequency, TF over GST control). Also, the binding signal in assay [19] is 1.25 fold enrichment (6-mer frequency, TF over GST control).
